This is part of a sample that, as a whole, favours compounds with a hit. Of some 83,000 tested, about 20% had one in any assay.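 For each line, cells grew in 96-well plates with the test compound present at a single concentration for 48 hours.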 Activity calls are given as the source filed them. How the source made its calls: active means growth percent below 10; inactive means the rest.

From PubChem BioAssay (NCI) come the findings set out here.

One assay has as its system IGROV1 ovarian. In words: NCI-60 one-dose screen, 48 h (100 = growth as untreated, 0 = no growth, -100 = all killed). Particulars: 10 µM unless noted.
Regarding `CC(=O)C1=C(O)C=C2Oc3c(C(=O)/C=C/c4ccccc4)c(O)c(C)c(O)c3[C@]2(C)C1=O`, the growth was 37.1% (inactive). Same read-out and setting: next, `Cn1c(=O)c2c(ncn2CC[N+](C)(C)C)n(C)c1=O`: 102% (inactive); `OC(c1cc(-c2ccccc2)nc2ccc(Cl)cc12)C1CCCCN1` (stereo unspecified): 53.4% (inactive).

The subject of the next assay is OVCAR-3 ovarian. The assay is described as above. The settings on record: 10 µM unless noted.
Regarding `CC[n+]1ccc2c(c1)C(=O)c1nccc3c1c-2nc1ccccc13`, the growth was -14.6% (active). For `COc1ccc(-c2csc(NC(=O)CN3CCN(c4cc5c(cc4F)c(=O)c(C(=O)O)cn5C4CC4)CC3)n2)cc1`, the growth was 12.7% (inactive). Still for that read-out and setting: the figure for `O=C1c2cc3c(cc2-c2c1c1cc(F)c(F)cc1c(=O)n2C[C@H](O)CO)OCO3` is -8.12% (active).

Consider `Cn1c2ccccc2c2c3c(c4c5ccccc5n(CCCCCC#N)c4c21)C(=O)N(O)C3=O`, for which the growth is 6.92% (active).

For `CCOC(=O)c1c2c(n3ccc(NC(=O)CCN4CCOCC4)cc13)C(=O)c1ncccc1C2=O`, the growth is 4.63% (active).

As to `Oc1ccccc1N=Cc1c(O)ccc2ccccc12`, the growth was 64.2% (inactive). On the same count and under the same terms, the figure for `O=c1ccc2cc3ccccc3cc2[nH]1` is 87.4% (inactive). Same read-out and setting: the figure for `O=C(Nc1ccc(Oc2ccc(F)cc2)c(Cl)c1)c1cccnc1` is 85.8% (inactive). On the same count and under the same terms, the figure for `CCCCCCCCCc1cc(CN2CCCCC2)c(O)c(CN2CCCCC2)c1` is 41.9% (inactive); for `CC/C(Cc1ccccc1)=C(\c1ccc(OCCN2CCCC2)cc1)c1ccc(OC(C)=O)cc1` it is 89.6% (inactive). With `C=C1CC[C@@H]2[C@](C)(COC(C)=O)[C@H](OC(C)=O)CC[C@@]2(C)[C@@H]1CC(Nc1ccc(S(=O)(=O)Nc2nc(C)cc(C)n2)cc1)C1=CCOC1=O` (stereo partly specified), the growth is 44.8% (inactive). With `COc1ccc2c(c1)C(=O)/C(=C/c1cccc(OCC(=O)Nc3nc4c(s3)CCCC4)c1)O2`, the growth is -68.6% (active).

Regarding `O=C([C@@H](COCc1ccccc1)N1C(=O)[C@@H](N2C(=O)OC[C@@H]2c2ccccc2)[C@H]1/C=C/c1ccccc1)N1CCC(CCN2CCCCC2)CC1`, the growth is 91.5% (inactive).

`O=c1[nH]c(-c2ccccn2)nc2sc3c(c12)CCCCC3`: the growth was 40.3% (inactive). Same read-out and setting: the figure for `NC1=CC(=O)C(=O)c2ccccc21` is 84.1% (inactive); for `CN1CCOCCOCCOc2ccccc2NC(=O)c2nc(cnc2N)-c2ccc(cc2)S1(=O)=O` it is 43.7% (inactive); for `COc1ccc(S(=O)(=O)NCCCNc2nccc(-c3c(-c4cccc(N)c4)nc4sccn34)n2)cc1` it is 94.5% (inactive).

With `COc1ccccc1N1CCN(CCn2c(=O)c3c(c4ccccc4n3C)n(C)c2=O)CC1`, the growth is 103% (inactive). For the molecule `COc1cnc2c(c1)C(=O)c1c-2n(CCCBr)c(=O)c2cc([N+](=O)[O-])ccc12`, the growth was -44.1% (active).

As for `O=C(C[C@@H](C(=O)NCc1cccc(C(F)(F)F)c1)N1C(=O)[C@@H](N2C(=O)OC[C@@H]2c2ccccc2)[C@H]1/C=C/c1ccccc1)NC1CCN(Cc2ccccc2)CC1`, the growth is 65.6% (inactive).

With `CCCCCCNC(=O)Oc1ccc(/C(=C(\C)c2ccccc2)c2ccc(OCCN(CC)CC)cc2)cc1`, the growth was 66.9% (inactive). On the same count and under the same terms, next, `CC#CC#Cc1cccc(=O)o1`: 7.67% (active); `CCCCCCCCCCCCNC(=O)[C@H]1CSC(c2ccc(OC)c(F)c2)N1` (stereo partly specified): -91.9% (active); `O=C(CN1CCN(c2cc3c(cc2F)c(=O)c(C(=O)N/N=C/c2ccccc2)cn3C2CC2)CC1)N/N=C\c1ccccc1`: 77% (inactive). On the same count and under the same terms, next, `CNc1nc(C)c(-c2nc(Nc3cccc(S(N)(=O)=O)c3)ncc2F)s1`: 10.2% (inactive); `CC1=CC(=O)CC(C)(C)[C@@]1(O)/C=C/[C@@H](C)O`: 108% (inactive).

As to `CC(=O)Nc1ccc2c(c1)c(NC(C)=O)nn2C(=O)Nc1ccc(Cc2ccccc2)cc1`, the growth is 84.4% (inactive).

In the case of `Cn1c2ccccc2c2c3c(c4c5ccccc5[nH]c4c21)C(=O)N(N)C3=O`, the growth is 69.6% (inactive). Still for that read-out and setting: the figure for `COc1cc(OC)c(/C=C/C(=O)c2c(OC)cc(OC)cc2OC)c(OC)c1` is 6.92% (active). On the same count and under the same terms, next, `CCCCCCCCCCCCCCCCCCNC(=O)[C@H]1CSC(c2ccc(OC)c(F)c2)N1` (stereo partly specified): -3.45% (active); `O=C1c2cc3c(cc2-c2c1c1cc(Cl)c(Cl)cc1c(=O)n2C[C@H](O)CO)OCO3`: -54.2% (active). Still for that read-out and setting: next, `COc1cc2nc3cc([N+](=O)[O-])ccc3c(NCCCNCC(C)(C)O)c2cc1OC`: -60.3% (active); `CC(C)C1=C[C@@]23CC[C@@H]4[C@](C)(CCC[C@@]4(C)C(=O)OCC#CCN4CCCC4)[C@H]2C[C@@H]1[C@H]1C(=O)OC(=O)[C@H]13`: 94.2% (inactive); `CN(C)c1ccc(/C=C(\C#N)c2nc3ccccc3s2)cc1`: 119% (inactive). As to `COc1ccc(Cl)cc1Nc1nc(C(F)(F)F)ccc1C(=O)N/N=C/c1cccnc1`, the growth was 29.3% (inactive).

For the molecule `CC(=O)C1=C(O)C=C2Oc3c(C(=O)/C=C/c4ccccc4)c(O)c(C)c(O)c3[C@]2(C)C1=O`, the growth was 27.5% (inactive). The same measure, in the same setting: next, `Cn1c(=O)c2c(ncn2CC[N+](C)(C)C)n(C)c1=O`: 105% (inactive); `OC(c1cc(-c2ccccc2)nc2ccc(Cl)cc12)C1CCCCN1` (stereo unspecified): 67.5% (inactive).
